High-throughput results: PubChem BioAssay, The Scripps Research Institute Molecular Screening Center
TEAD-YAP block: TEAD-YAP interaction inhibition | HEK-TIYL cells, TEAD-Gal4/YAP UAS-luciferase luminescence | inhibition, % at 9.12 µM | hit rate 1.4% among 640,000; in the data active = inhibition above about 32%;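 also: 0% = median of test compound wells and 100% = reference inhibitor wells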
FBW7 activator: activators of human E3 ligase FBW7; Q969H0; AlphaScreen FBW7–phospho-cyclin E peptide binding, activator screen; normalized activity (activation), % at 26.1 µM; hit rate 0.13% among 650,000; AID 1259310; in the data active = normalized activity above about 1.9%;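 also: purified mutant Fbw7 with reduced substrate affinity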
GPR151 activ: activators of human GPR151 | AID 1508602 | hit rate 1% among 650,000 | Q8TDV0 | PathHunter beta-arrestin GPR151 cells, luminescence | activation, % at 11.2 µM; in the data active = activation above about 4.9%;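 also: 0% = median of compound wells and 100% = cells with positive control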
MITF primary: inhibitors of human MITF; AID 1259374; inhibition, % at 2.6 µM; hit rate 0.91% among 650,000; AlphaScreen MITF homodimerization, bead proximity signal; O75030; in the data active = inhibition above about 50%;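 also: 0% = vehicle wells with protein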
Target sequence (O75030 whole entry, looked up): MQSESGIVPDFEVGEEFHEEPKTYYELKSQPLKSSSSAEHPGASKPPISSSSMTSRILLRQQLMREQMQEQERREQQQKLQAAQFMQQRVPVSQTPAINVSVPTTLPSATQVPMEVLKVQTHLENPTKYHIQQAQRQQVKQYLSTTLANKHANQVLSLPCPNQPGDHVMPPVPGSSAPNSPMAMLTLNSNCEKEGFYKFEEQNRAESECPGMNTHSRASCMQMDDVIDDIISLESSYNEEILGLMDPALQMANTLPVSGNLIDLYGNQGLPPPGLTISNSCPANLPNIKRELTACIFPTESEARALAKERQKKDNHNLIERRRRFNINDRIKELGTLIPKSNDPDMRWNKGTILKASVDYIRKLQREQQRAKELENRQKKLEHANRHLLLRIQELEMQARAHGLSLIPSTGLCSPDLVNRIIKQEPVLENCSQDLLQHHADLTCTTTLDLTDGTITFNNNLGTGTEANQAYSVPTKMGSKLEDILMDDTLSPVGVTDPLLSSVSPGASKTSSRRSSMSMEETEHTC
The depositor's hits bear a star. Most compounds without a hit are left out; they make up all but 3.5% or so of the library.

Screening COc1ccc(OC)c(NS(=O)(=O)c2ccc(-c3ccccc3)cc2)c1 returned TEAD-YAP block 35.1*, FBW7 activator 0.1, GPR151 activ -0.2 and MITF primary 10.3.
Screening CCCCCCCC(=O)c1c(C)[nH]c(C(=O)OCC)c1C returned TEAD-YAP block -18.8, FBW7 activator 0.0, GPR151 activ 1.4 and MITF primary 5.3.
Cc1cc(NC(=O)CCCC(=O)c2ccccc2)n[nH]1 was read as TEAD-YAP block 46.9*, FBW7 activator 0.3, GPR151 activ 3.2 and MITF primary 9.0.
Screening Cc1cccc(C(=O)O)c1NC(=O)COc1ccc2ccccc2c1 returned TEAD-YAP block 12.0, FBW7 activator 0.6, GPR151 activ -1.3 and MITF primary 11.2.
Screening CC(C)OC(=O)c1c(-c2ccc(Br)cc2)csc1NC(=O)/C=C/C(=O)O returned TEAD-YAP block 36.0*, FBW7 activator 0.1, GPR151 activ 1.7 and MITF primary 2.2.
For O=C(Nc1ccc(NC(=O)c2ccncc2)cc1)c1ccccc1 the results were TEAD-YAP block 6.7, FBW7 activator 0.2, GPR151 activ 0.2 and MITF primary 7.3.
CC(=O)Oc1cccc2ccc(/C=C/c3cccc(F)c3)nc12 was read as TEAD-YAP block 39.8*, FBW7 activator 0.1, GPR151 activ -4.8 and MITF primary -7.4.
Screening COc1cccc(NC(=S)N/N=C/c2ccc(O)cc2)c1 returned TEAD-YAP block 60.0*, FBW7 activator -0.1, GPR151 activ -0.8 and MITF primary -2.7.
For COc1ccc(S(=O)(=O)Nc2cc(OC)ccc2OC)cc1 the results were TEAD-YAP block 60.5*, FBW7 activator 0.3, GPR151 activ 3.0 and MITF primary -9.9.
`CCN(Cc1ccccc1)S(=O)(=O)c1cc(C(=O)Nc2ccc(F)c(F)c2)ccc1F` gave TEAD-YAP block 59.2*, FBW7 activator 0.1, GPR151 activ 0.6 and MITF primary 11.2.
`COC(=O)c1ccc2c(c1)C1C=CCC1C(c1ccc(C(=O)O)cc1)N2` (stereo not drawn) gave TEAD-YAP block 7.3, FBW7 activator -0.9, GPR151 activ -0.8 and MITF primary 69.6*.
Screening COc1cc(Nc2nc(-c3ccc(C(N)=O)cc3)nc3c2ncn3C(C)C)cc(OC)c1OC returned TEAD-YAP block 41.1*, FBW7 activator -0.1, GPR151 activ 0.8 and MITF primary 15.8.
`Cc1ccc(O)c(/C=N/NC(=O)c2ccccc2)c1` gave TEAD-YAP block 58.9*, FBW7 activator -1.9, GPR151 activ -1.6 and MITF primary 26.2.
Screening O=C(NC1c2ccccc2Oc2ccccc21)c1ccncc1 returned TEAD-YAP block -6.1, FBW7 activator 0.1, GPR151 activ -1.2 and MITF primary 4.4.
Screening COC(=O)c1ccc(CNC(=O)C(=O)Nc2ccccc2OC)cc1 returned TEAD-YAP block 8.6, FBW7 activator 0.3, GPR151 activ 0.9 and MITF primary 4.9.
Cc1ccc(-c2csc(-c3cc4cc(Cl)ccc4oc3=O)n2)cc1C was read as TEAD-YAP block -0.6, FBW7 activator 0.7, GPR151 activ 1.9 and MITF primary 5.2.
`CSc1ccc(C(Nc2ccccn2)c2ccc3ccc(C)nc3c2O)cc1` (stereo not drawn) gave TEAD-YAP block 21.1, FBW7 activator -0.2, GPR151 activ 0.1 and MITF primary 1.2.
For O=C(c1ccc(S(=O)(=O)c2ccccc2Cl)c([N+](=O)[O-])c1)N1CCN(Cc2ccccc2)CC1 the results were TEAD-YAP block 33.2*, FBW7 activator 0.0, GPR151 activ 1.7 and MITF primary 7.6.
NNC(=O)/C(=C\c1cccs1)NC(=O)c1ccccc1 was read as TEAD-YAP block 33.5*, FBW7 activator 0.1, GPR151 activ 0.5 and MITF primary 2.0.
`CC(C)c1ccc(NC(=O)CSc2nc3[nH]ncc3c(=O)n2-c2ccc(Cl)cc2)cc1` gave TEAD-YAP block 21.0, FBW7 activator 0.0, GPR151 activ -0.2 and MITF primary 5.1.
For O=C(NNC(=O)c1nn(-c2ccc(Cl)cc2)cc1O)c1ccc2ccccc2n1 the results were TEAD-YAP block 65.2*, FBW7 activator -1.0, GPR151 activ -2.1 and MITF primary 69.4*.
`CCOC(=O)c1ccc(NC(=O)COc2ccc(C(C)C)cc2)cc1` gave TEAD-YAP block -5.0, FBW7 activator 0.0, GPR151 activ 1.4 and MITF primary 8.8.
For CSc1ccc(/C=C2\C(=O)ON=C2C)cc1 the results were TEAD-YAP block -2.7, FBW7 activator 0.5, GPR151 activ -0.4 and MITF primary 78.7*.
`Cc1cccc(NC(=O)C2CCCN2C(=O)OCc2ccccc2)c1` (stereo not drawn) gave TEAD-YAP block 2.5, FBW7 activator -0.4, GPR151 activ -0.9 and MITF primary -5.7.
Screening CC1(C)CC(=O)C2=C(C1)N(c1ccc(F)c([N+](=O)[O-])c1)C(N)=C(C#N)C2c1ccc(Br)cc1 (stereo not drawn) returned TEAD-YAP block 3.8, FBW7 activator 0.1, GPR151 activ 0.4 and MITF primary 1.3.
Screening O=C(CN1CCC(c2cccnc2)CC1)Nc1nccs1 returned TEAD-YAP block -2.0, FBW7 activator -0.1, GPR151 activ 1.7 and MITF primary 5.8.
Screening CC1=CC2=NC(=O)/C(=C\c3cc(C)n(-c4ccc(Cl)cc4)c3C)C(=N)N2O1 returned TEAD-YAP block 13.0, FBW7 activator 0.2, GPR151 activ 0.1 and MITF primary 3.5.
COC1C(O)CC(OC2CC(Oc3cc4cc5c(c(O)c4c(O)c3C)C(=O)[C@@H](OC3CC(OC4CC(OC6CC(C)(O)C(C)C(C)O6)C(O)C(C)O4)C(O)C(C)O3)[C@H]([C@H](OC)C(=O)[C@@H](O)[C@@H](C)O)C5)OC(C)C2OC(C)=O)OC1C (stereo partly drawn) was read as TEAD-YAP block 95.7*, FBW7 activator -0.4, GPR151 activ -1.5 and MITF primary 2.7.
CC(C)N(CCNc1nc(-c2ccc(C(=O)NC3CC3)cc2)nc2c1ncn2-c1ccsc1)C(C)C was read as TEAD-YAP block 60.3*, FBW7 activator 0.0, GPR151 activ -0.6 and MITF primary -8.7.
`COc1ccccc1N1CCN(C(=O)c2ccc3ccccc3c2)CC1` gave TEAD-YAP block -0.1, FBW7 activator -0.1, GPR151 activ 0.1 and MITF primary 9.7.
`C[C@H]1[C@@H](OC(=O)CCC(=O)O)O[C@@H]2OC3(C)CC[C@H]4[C@H](C)CC[C@@H]1[C@@]24OO3` gave TEAD-YAP block 82.3*, FBW7 activator 0.0, GPR151 activ -0.2 and MITF primary -0.5.
For O=C(CCCCC(=O)n1nnc2ccccc21)n1nnc2ccccc21 the results were TEAD-YAP block -7.4, FBW7 activator 0.1, GPR151 activ 1.7 and MITF primary -7.9.
Screening O=C(Nc1ccc(Cl)cc1)c1nn2cccnc2c1Cl returned TEAD-YAP block -65.9, FBW7 activator 0.0, GPR151 activ 0.0 and MITF primary 4.7.
Screening Cc1c(C(=O)Nc2ccc3c(c2)OCO3)oc2ccc3c(c12)C(=O)CC(C)(C)O3 returned TEAD-YAP block 41.7*, FBW7 activator -0.1, GPR151 activ 0.4 and MITF primary 0.8.
`COc1ccc(CNC(=O)N2CCN(Cc3nc(-c4ccco4)cs3)CC2)cc1OC` gave TEAD-YAP block 54.0*, FBW7 activator -0.1, GPR151 activ 2.1 and MITF primary -0.3.
For Clc1cccc(-c2cnc3ccc(NCc4ccccn4)nn23)c1 the results were TEAD-YAP block 5.0, FBW7 activator -0.2, GPR151 activ -0.5 and MITF primary -11.9.
`COc1cccc(C2NC(=S)NC(C)=C2C(=O)Nc2cc(OC)ccc2OC)c1` (stereo not drawn) gave TEAD-YAP block -2.8, FBW7 activator -0.1, GPR151 activ 0.7 and MITF primary -10.2.
For Cc1ccc(-c2cccc3cnc(Nc4ccc(C(=O)N5CCOCC5)cc4)nc23)cn1 the results were TEAD-YAP block 49.4*, FBW7 activator 0.1, GPR151 activ -0.4 and MITF primary 22.1.
